Results taken from PubChem BioAssay (Tox21).
Inconclusive results are not listed. A call without a number means that no potency is given here. Calls of active or inactive are those of the source. Unless noted, calls come from the whole dose curve.

What was measured:
[1] = qHTS assay to identify small molecule antagonists of the sonic hedgehog signaling (Shh) pathway (AID 1259369); conditions: NIH/3T3 Gli1-Luc reporter, Shh antagonist, luminescence 24 h; series mostly up to 92.4 µM; note: nearly all actives have a fitted effect of over 45% in size; note: potency is the fitted concentration of half-maximal effect
Summary of the method: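 Conditioned medium drives Shh signalling in 3T3Gli1-Luc cells; compounds in DMSO co-applied, 24hr at 37 C, then luciferase luminescence.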

[2] = qHTS assay to identify small molecule agonists of the androgen receptor (AR) signaling pathway in the presence of an antagonist - cell viability counter screen (AID 1259379; active = well fitted curve in the direction sought with a large enough effect in the repeat runs; an effect the other way counts as inactive or inconclusive; note: nearly all actives have a fitted effect of over 25% in size; note: potency is the fitted concentration of half-maximal effect); conditions: MDA-kb2 viability, CellTiter-Fluor, 16 h; series mostly up to 92.4 µM
Summary of the method: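 A CellTiter-Fluor read-out measured viability of MDA-kb2 reporter cells (MMTV promoter with AR and GR response elements). Treatment: nilutamide 3.0uM final with compounds at 15 concentrations, 16 hr, 37C, 0% CO2.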

[3] = qHTS assay to identify small molecule agonists of the estrogen receptor beta (ER-beta) signaling pathway - cell viability counter screen (AID 1259380; active = well fitted curve in the direction sought with a large enough effect in the repeat runs; an effect the other way counts as inactive or inconclusive; note: nearly all actives have a fitted effect of over 30% in size; note: potency is the fitted concentration of half-maximal effect); conditions: ER-beta-bla HEK293T viability, CellTiter-Glo luminescence, 16 h; series mostly up to 92.4 µM
Summary of the method: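 Cells used were ER-beta-UAS-bla HEK293T in medium with 2% charcoal-stripped FBS. They were treated for 16 hr at 37C. Viability came from CellTiter-Glo luminescence.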

[4] = qHTS assay to identify small molecule antagonists of the estrogen receptor beta (ER-beta) signaling pathway - cell viability counter screen (AID 1259382; active = well fitted curve in the direction sought with a large enough effect in the repeat runs; an effect the other way counts as inactive or inconclusive; note: nearly all actives have a fitted effect of over 55% in size); conditions: ER-beta-UAS-bla HEK293T viability, CellTiter-Glo luminescence, 16 h; series mostly up to 92.4 µM
Summary of the method: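 Agonist-stimulated (1nM E2) ER-beta-UAS-bla HEK293T cells are incubated with library compounds for 16 hr at 37C. Cell viability is then assessed in the reporter-assay wells by adding CellTiter-Glo and reading luminescence after 30 min.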

[5] = target: Estrogen receptor (Homo sapiens) (UniProt P03372); experiment: qHTS assay to identify small molecule agonists of the estrogen receptor alpha (ER-alpha) signaling pathway in the presence of an antagonist (AID 1259383); conditions: VM7Luc4E2 cells, ERE-luciferase, +ICI-182,780, 22 h; series mostly up to 92.4 µM; note: top concentration of the series differs between compounds; nearly all actives have a fitted effect of over 15% in size
Sequence of Estrogen receptor (Homo sapiens) (P03372 whole entry, looked up): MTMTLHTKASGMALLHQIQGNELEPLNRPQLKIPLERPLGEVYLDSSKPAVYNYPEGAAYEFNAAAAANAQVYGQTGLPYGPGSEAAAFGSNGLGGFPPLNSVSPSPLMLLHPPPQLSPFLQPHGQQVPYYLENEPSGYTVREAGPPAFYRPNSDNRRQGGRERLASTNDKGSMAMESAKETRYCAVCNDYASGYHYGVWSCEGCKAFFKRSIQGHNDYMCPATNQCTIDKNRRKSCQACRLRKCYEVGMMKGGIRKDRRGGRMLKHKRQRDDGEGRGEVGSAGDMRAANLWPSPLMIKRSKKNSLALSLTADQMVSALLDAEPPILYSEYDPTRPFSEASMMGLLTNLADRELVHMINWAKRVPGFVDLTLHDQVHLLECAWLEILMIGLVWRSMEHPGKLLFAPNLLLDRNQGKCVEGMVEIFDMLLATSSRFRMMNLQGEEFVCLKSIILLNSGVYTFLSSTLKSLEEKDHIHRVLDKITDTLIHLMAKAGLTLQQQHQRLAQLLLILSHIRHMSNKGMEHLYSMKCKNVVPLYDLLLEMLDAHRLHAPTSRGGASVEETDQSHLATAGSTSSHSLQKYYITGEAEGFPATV
Summary of the method: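 Using VM7Luc4E2 cells seeded 24hr before treatment, antagonist ICI-182,780 (10.0nM final) was added, followed by compounds at 15 concentrations. Plates incubated 22hr; ONE-Glo luminescence quantified reporter activity.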

[6] = qHTS assay to identify small molecule agonists or antagonists of the thyroid stimulating hormone receptor (TSHR) signaling pathway - wild type cell line counter screen (AID 1259384); conditions: HEK293 wild type, cAMP HTRF counter-screen; series mostly up to 92.4 µM; note: potency is the fitted concentration of half-maximal effect
Summary of the method: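 Wild-type Hek293 cells, 800/well, 18 h at 37C, then compound with Ro20-1724 for 30 min RT. cAMP by HTRF (cAMP-d2/anti-cAMP cryptate), 1 h RT, fluorescence read. 15 concentrations, triplicates.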

[7] = target: Thyrotropin receptor (Homo sapiens) (UniProt P16473); experiment: qHTS assay to identify small molecule antagonists of the thyroid stimulating hormone receptor (TSHR) signaling pathway (AID 1259385); conditions: TSHR-HEK293 cAMP HTRF, TSH-stimulated antagonist mode; series mostly up to 92.4 µM; note: nearly all actives have a fitted effect of over 20% in size
Sequence of Thyrotropin receptor (Homo sapiens) (P16473 whole entry, looked up): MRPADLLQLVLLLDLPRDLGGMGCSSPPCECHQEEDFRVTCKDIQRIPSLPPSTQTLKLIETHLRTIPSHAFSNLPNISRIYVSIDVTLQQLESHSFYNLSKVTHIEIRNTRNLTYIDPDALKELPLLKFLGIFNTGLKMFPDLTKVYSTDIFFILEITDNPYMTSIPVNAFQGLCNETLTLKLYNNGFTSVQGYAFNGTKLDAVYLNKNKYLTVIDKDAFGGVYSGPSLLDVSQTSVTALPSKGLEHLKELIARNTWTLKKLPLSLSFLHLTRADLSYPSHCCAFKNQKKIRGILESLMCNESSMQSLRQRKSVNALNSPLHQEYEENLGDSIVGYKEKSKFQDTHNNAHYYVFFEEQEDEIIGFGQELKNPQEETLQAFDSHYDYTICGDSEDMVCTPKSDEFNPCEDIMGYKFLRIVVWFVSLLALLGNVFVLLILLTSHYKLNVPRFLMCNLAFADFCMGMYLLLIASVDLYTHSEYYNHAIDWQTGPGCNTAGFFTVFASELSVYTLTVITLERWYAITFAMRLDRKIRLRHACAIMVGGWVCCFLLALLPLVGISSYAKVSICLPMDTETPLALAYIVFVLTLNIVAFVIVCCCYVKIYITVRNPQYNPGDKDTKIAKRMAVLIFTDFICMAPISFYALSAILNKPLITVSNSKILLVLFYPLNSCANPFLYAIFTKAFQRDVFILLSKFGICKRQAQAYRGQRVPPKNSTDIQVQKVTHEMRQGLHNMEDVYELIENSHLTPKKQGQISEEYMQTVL
Summary of the method: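 TSHR-HEK293 cells (800/well) plated 18 h, then compounds with Ro20-1724 and TSH at 1.5 ng/mL final, 30 min at room temperature. cAMP quantified by HTRF (cAMP-d2/anti-cAMP-cryptate, 1 h); 15 concentrations in triplicate.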

[8] = target: Androgen receptor (Homo sapiens) (UniProt P10275); experiment: qHTS assay to identify small molecule agonists of the androgen receptor (AR) signaling pathway in the presence of an antagonist (AID 1259381); conditions: MDA-kb2 MMTV-luciferase, AR agonist + nilutamide, 16 h; series mostly up to 92.4 µM; note: nearly all actives have a fitted effect of over 15% in size
Sequence of Androgen receptor (Homo sapiens) (P10275 whole entry, looked up): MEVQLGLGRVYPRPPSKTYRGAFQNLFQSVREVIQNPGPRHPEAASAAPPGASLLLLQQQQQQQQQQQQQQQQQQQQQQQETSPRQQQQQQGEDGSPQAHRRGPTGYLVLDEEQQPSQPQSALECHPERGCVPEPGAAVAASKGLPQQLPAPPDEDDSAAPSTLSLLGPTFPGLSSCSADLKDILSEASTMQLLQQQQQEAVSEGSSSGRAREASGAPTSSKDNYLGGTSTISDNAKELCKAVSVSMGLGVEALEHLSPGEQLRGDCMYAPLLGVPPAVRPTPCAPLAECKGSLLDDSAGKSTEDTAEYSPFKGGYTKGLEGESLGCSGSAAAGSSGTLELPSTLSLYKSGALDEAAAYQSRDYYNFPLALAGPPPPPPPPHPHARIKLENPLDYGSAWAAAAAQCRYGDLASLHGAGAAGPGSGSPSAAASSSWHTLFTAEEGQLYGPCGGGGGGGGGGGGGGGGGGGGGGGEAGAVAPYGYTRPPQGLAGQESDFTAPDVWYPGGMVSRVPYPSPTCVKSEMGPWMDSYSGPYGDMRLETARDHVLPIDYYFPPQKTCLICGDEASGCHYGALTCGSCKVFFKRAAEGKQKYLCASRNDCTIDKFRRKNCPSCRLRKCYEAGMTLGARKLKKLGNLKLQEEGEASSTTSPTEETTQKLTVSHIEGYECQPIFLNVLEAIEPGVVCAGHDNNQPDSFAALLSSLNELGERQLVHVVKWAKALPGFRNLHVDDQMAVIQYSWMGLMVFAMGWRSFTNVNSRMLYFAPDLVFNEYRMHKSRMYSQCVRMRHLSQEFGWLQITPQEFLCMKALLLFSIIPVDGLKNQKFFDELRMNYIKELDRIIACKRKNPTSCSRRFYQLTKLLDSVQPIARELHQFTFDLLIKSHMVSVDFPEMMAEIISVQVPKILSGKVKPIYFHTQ
Summary of the method: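 Using human MDA-kb2 cells with an MMTV promoter–luciferase construct (AR and GR response elements), agonist activity is scored under 3.0uM nilutamide (final) co-treatment; 16hr incubation, 37C, luminescence readout via ONE-Glo.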

[9] = target: Estrogen receptor beta (Homo sapiens) (UniProt Q92731); experiment: qHTS assay to identify small molecule agonists of the estrogen receptor beta (ER-beta) signaling pathway (AID 1259377; active = well fitted activation curve with a large enough effect in the signal ratio in the repeat runs, not every such curve was filed as active; the % refers to the signal ratio); conditions: ER-beta-UAS-bla HEK293T, beta-lactamase FRET ratio, 16 h; series mostly up to 92.4 µM
Sequence of Estrogen receptor beta (Homo sapiens) (Q92731 whole entry, looked up): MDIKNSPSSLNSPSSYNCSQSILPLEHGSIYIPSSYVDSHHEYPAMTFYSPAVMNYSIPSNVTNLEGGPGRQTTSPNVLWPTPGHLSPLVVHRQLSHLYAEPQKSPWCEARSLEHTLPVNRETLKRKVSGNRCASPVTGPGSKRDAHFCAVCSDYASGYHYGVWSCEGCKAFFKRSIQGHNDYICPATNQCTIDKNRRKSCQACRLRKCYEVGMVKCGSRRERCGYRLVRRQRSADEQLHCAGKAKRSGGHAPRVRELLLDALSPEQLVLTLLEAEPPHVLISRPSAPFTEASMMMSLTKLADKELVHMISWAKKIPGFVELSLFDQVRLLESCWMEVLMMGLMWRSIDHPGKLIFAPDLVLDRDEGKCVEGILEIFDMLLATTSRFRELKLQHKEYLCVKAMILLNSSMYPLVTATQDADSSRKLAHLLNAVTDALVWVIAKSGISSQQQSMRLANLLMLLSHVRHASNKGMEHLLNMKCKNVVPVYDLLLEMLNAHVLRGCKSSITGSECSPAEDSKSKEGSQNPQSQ
Summary of the method: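 Ratiometric beta-lactamase FRET read-out came after 2 h substrate loading at room temperature. It followed 16 h compound treatment at 37C of GripTite HEK293T cells carrying a UAS-bla reporter, plated in 2% charcoal-stripped FBS medium.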

[10] = target: Estrogen receptor beta (Homo sapiens) (UniProt Q92731); experiment: qHTS assay to identify small molecule antagonists of the estrogen receptor beta (ER-beta) signaling pathway (AID 1259378; active = well fitted inhibition curve with a large enough effect in the signal ratio in the repeat runs, not every such curve was filed as active; the % refers to the signal ratio); conditions: ER-beta-UAS-bla HEK293T, beta-lactamase FRET ratio, 16 h; series mostly up to 92.4 µM
Summary of the method: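 ER-beta-UAS-bla HEK293T cells in 2% charcoal-stripped FBS medium treated with compound plus 1nM final 17-beta-estradiol for 16 hr at 37C. Beta-lactamase reporter read by FRET substrate fluorescence after 2 hours at room temperature.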

SMILES | Potency [1] | Potency [2] | Potency [3] | Potency [4] | Potency [5] | Potency [6] | Potency [7] | Potency [8] | Potency [9] | Potency [10]
CCN(CC)C(=O)N[C@@H]1C=C2c3cccc4[nH]cc(c34)C[C@@H]2N(C)C1 | inactive | inactive | inactive | inactive | inactive | inactive | inactive |  |  | 
CC(=O)[O-].CC(=O)[O-].O.O.[Zn+2] | inactive | inactive | inactive | inactive |  |  |  |  |  | 
CCC(OC(C)=O)C(CC(C)NC)(c1ccccc1)c1ccccc1 (stereo not given) | 30.9 µM (active) | 49 µM (active) | 49 µM (active) |  | inactive | inactive |  | inactive |  | 
CCCCn1cc[n+](C)c1.[Cl][Fe-]([Cl])([Cl])[Cl] | inactive | inactive | inactive | inactive |  |  |  |  |  | 
CCCCN(CCCC)C(=S)S | inactive | inactive | inactive | inactive | inactive |  |  |  |  | 
CCCCn1cc[n+](C)c1 (tested in a mixture with another compound) | inactive | inactive | inactive | inactive |  |  |  |  |  | 
CC(Cc1ccc(O)cc1)NCC(O)c1cc(O)cc(O)c1 (stereo not given) | inactive | inactive | inactive | inactive | inactive | 0.668 µM (active) | inactive |  |  | 
COC(=O)N(OC)c1ccccc1COc1ccn(-c2ccc(Cl)cc2)n1 | 0.0686 µM (active) | 1.37 µM (active) | 0.969 µM (active) | inactive | inactive | inactive | inactive |  |  | 
COC(=O)C(C)N(C(=O)c1ccco1)c1c(C)cccc1C (stereo not given) |  | inactive | inactive | inactive | inactive | inactive | inactive |  | inactive | inactive
N#Cc1c[nH]cc1-c1cccc2c1OC(F)(F)O2 |  |  | 21.7 µM (active) |  | inactive | inactive | inactive |  |  | 
BrCCCBr |  | inactive | inactive |  |  |  | inactive | inactive |  | 
